# Key:
# Assay in all cases: DAPPL (digital affinity profiling via proximity ligation, sequencing); 10 mM Tris-HCl pH 7.5, 50 mM NaCl, 1 mM DTT, 4% glycerol, room temperature, 30 min; GST-TFs on glutathione beads, 16-mer random dsDNA library, 0.1% formaldehyde crosslink after washing; high values mean tight binding
# FLI1 = target: T1, FLI1 (Homo sapiens, UniProt Q01543 1-452); details: protein: recombinant; tags: N-terminal GST; dsDNA, one strand shown
# T1 sequence: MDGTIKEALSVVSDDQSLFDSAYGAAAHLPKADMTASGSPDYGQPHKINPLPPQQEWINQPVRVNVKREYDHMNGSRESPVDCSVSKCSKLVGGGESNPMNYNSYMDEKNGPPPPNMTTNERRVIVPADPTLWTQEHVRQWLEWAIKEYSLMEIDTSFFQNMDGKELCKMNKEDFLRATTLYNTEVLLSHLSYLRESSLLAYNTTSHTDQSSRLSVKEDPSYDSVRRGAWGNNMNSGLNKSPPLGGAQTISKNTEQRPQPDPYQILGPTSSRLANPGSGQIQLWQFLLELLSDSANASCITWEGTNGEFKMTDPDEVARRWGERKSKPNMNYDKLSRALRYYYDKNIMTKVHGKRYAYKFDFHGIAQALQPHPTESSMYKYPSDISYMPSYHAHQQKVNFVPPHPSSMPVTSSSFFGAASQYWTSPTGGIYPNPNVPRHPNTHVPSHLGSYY
# Method in brief: (§1)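 Yeast served to express human transcription factors as GST fusions, which were then captured on glutathione beads and labelled with DNA barcodes. Pooled with a tag-only sample, they were incubated with 200 nmole of a 16-mer random double-stranded DNA library for 30 min at room temperature in Tris/NaCl/DTT/glycerol buffer, washed, crosslinked with 0.1% formaldehyde, ligated by proximity, amplified by PCR and sequenced. Dividing each hexamer's read frequency for a factor by its frequency for the tag-only sample gives the binding signal.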
# ELK1 = target: T2, ELK1 (Homo sapiens, UniProt P19419 1-428); details: protein: recombinant; tags: N-terminal GST; dsDNA, one strand shown
# T2 sequence: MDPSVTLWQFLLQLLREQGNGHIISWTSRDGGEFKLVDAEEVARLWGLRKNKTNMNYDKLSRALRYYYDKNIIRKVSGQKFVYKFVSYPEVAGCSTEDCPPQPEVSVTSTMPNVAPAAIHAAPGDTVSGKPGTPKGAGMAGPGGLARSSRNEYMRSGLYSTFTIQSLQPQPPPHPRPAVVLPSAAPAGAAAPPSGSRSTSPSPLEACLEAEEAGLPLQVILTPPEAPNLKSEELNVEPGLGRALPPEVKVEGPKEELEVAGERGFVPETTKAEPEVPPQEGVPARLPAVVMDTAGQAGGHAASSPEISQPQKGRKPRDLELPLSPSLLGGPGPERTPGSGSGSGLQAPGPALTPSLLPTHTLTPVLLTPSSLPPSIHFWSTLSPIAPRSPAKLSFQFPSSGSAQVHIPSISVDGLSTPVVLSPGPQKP
# Method in brief: as §1
# GABPA = target: T3, GABPA (Homo sapiens, UniProt Q06546 1-454); details: protein: recombinant; tags: N-terminal GST; dsDNA, one strand shown
# T3 sequence: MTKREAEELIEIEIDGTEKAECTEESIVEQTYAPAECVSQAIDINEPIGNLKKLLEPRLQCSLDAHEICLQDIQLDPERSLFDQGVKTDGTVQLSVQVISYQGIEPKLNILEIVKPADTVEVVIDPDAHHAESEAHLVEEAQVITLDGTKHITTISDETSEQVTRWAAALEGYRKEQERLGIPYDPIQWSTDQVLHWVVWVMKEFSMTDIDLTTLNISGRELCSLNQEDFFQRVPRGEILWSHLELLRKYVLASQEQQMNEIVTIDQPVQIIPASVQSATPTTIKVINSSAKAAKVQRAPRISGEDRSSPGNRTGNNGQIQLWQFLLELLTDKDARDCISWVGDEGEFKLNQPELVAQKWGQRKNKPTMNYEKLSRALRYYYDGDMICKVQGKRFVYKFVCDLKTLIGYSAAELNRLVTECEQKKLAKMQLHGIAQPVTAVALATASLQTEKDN
# Method in brief: as §1
# ERG = target: T4, ERG (Homo sapiens, UniProt P11308 1-479); details: protein: recombinant; tags: N-terminal GST; dsDNA, one strand shown
# T4 sequence: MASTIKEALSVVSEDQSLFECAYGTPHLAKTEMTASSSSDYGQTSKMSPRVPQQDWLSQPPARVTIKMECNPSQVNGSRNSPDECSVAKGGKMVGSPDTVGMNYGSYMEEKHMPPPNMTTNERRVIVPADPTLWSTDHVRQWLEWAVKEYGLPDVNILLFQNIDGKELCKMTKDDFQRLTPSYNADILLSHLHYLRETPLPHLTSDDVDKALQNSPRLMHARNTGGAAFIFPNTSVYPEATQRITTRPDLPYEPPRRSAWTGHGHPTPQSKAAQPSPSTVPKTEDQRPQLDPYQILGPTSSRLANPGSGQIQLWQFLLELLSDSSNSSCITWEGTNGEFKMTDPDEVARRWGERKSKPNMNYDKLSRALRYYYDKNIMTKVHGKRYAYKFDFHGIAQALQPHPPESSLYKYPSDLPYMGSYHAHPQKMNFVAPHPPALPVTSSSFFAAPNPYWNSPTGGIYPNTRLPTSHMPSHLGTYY
# Method in brief: as §1
# ELF1 = ELF1 (Homo sapiens, UniProt P32519 1-619); details: protein: recombinant; tags: N-terminal GST; dsDNA, one strand shown
# Method in brief: as §1
# EHF = target: T5, EHF (Homo sapiens, UniProt Q9NZC4 1-300); details: protein: recombinant; tags: N-terminal GST; dsDNA, one strand shown
# T5 sequence: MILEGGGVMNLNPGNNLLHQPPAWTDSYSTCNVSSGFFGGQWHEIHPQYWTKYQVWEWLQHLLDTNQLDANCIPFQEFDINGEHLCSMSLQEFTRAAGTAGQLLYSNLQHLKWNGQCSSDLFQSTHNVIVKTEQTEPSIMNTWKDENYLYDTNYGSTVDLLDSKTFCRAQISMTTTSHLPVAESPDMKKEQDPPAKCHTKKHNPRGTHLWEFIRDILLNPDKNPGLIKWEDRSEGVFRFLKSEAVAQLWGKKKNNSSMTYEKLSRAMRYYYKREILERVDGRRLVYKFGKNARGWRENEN
# Method in brief: as §1
# SPI1 = SPI1 (Homo sapiens, UniProt P17947 1-270); details: protein: recombinant; tags: N-terminal GST; dsDNA, one strand shown
# Method in brief: as §1
# SPIB = SPIB (Homo sapiens, UniProt Q01892 1-262); details: protein: recombinant; tags: N-terminal GST; dsDNA, one strand shown
# Method in brief: as §1
# ELK3 = target: T6, ELK3 (Homo sapiens, UniProt P41970 1-407); details: protein: recombinant; tags: N-terminal GST; dsDNA, one strand shown
# T6 sequence: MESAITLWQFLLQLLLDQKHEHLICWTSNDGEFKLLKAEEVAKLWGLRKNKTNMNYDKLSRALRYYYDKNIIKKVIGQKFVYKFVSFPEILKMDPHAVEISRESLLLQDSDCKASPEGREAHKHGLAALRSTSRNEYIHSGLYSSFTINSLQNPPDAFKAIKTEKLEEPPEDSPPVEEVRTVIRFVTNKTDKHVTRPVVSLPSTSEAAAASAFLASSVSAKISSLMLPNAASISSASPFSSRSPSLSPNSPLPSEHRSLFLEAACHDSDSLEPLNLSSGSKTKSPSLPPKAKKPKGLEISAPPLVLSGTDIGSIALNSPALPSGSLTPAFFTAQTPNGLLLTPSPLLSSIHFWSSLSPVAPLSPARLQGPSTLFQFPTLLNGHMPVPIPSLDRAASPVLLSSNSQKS
# Method in brief: as §1
# FEV = target: T7, FEV (Homo sapiens, UniProt Q99581 1-238); details: protein: recombinant; tags: N-terminal GST; dsDNA, one strand shown
# T7 sequence: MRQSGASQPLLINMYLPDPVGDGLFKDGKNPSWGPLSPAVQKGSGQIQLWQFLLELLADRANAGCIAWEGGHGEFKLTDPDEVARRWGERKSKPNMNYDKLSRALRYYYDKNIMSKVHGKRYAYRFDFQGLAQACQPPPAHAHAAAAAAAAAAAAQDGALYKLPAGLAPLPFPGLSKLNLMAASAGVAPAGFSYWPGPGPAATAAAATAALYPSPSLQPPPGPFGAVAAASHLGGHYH
# Method in brief: as §1
# ETV5 = ETV5 (Homo sapiens, UniProt P41161 1-510); details: protein: recombinant; tags: N-terminal GST; dsDNA, one strand shown
# Method in brief: as §1
# HSF1 = HSF1 (Homo sapiens, UniProt Q00613 1-529); details: protein: recombinant; tags: N-terminal GST; chain copies: 3; dsDNA, one strand shown
# Method in brief: as §1
# SPIC = target: T8, SPIC (Homo sapiens, UniProt Q8N5J4 1-248); details: protein: recombinant; tags: N-terminal GST; dsDNA, one strand shown
# T8 sequence: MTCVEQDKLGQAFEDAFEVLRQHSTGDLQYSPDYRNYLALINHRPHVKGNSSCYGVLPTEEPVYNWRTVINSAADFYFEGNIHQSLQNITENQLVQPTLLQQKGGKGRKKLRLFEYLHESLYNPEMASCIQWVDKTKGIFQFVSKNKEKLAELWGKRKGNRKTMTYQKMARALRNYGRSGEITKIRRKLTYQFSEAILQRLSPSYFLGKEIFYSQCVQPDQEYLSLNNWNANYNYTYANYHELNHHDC
# Method in brief: as §1
# ELF4 = ELF4 (Homo sapiens, UniProt Q99607 1-663); details: protein: recombinant; tags: N-terminal GST; dsDNA, one strand shown
# Method in brief: as §1
# ELK4 = target: T9, ELK4 (Homo sapiens, UniProt P28324-2 1-405); details: protein: recombinant; tags: N-terminal GST; dsDNA, one strand shown
# T9 sequence: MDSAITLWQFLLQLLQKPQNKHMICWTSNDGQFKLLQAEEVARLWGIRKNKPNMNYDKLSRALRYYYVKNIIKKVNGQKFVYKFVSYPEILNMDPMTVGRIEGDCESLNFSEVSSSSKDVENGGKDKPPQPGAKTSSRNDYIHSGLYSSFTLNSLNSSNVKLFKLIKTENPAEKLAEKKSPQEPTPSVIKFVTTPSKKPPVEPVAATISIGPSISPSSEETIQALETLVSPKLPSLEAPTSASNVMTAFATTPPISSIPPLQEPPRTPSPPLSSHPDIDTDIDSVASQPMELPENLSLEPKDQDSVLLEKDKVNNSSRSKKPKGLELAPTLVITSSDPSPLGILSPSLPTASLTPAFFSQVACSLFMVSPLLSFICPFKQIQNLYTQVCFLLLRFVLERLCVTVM
# Method in brief: as §1
# ETV2 = target: T10, ETV2 (Homo sapiens, UniProt O00321 1-342); details: protein: recombinant; tags: N-terminal GST; dsDNA, one strand shown
# T10 sequence: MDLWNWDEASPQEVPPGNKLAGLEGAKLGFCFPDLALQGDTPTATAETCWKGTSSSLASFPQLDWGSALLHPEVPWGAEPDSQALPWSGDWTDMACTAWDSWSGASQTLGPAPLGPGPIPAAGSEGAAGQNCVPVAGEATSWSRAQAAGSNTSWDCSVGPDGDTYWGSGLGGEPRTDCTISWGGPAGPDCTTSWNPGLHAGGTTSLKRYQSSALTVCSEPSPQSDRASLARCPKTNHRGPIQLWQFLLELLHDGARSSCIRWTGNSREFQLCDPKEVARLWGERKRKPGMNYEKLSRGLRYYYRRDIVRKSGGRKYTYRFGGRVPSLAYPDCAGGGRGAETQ
# Method in brief: as §1
# ELF3 = target: T11, ELF3 (Homo sapiens, UniProt P78545 1-371); details: protein: recombinant; tags: N-terminal GST; dsDNA, one strand shown
# T11 sequence: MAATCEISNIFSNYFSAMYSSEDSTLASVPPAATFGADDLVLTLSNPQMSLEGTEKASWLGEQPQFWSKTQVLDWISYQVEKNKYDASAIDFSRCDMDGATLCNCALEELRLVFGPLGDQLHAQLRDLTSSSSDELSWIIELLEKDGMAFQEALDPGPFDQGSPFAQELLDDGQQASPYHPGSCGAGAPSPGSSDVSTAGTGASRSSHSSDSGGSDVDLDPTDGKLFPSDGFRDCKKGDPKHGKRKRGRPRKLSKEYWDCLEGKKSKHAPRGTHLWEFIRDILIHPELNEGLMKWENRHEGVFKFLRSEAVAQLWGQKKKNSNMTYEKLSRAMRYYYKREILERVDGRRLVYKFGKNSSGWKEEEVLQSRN
# Method in brief: as §1
# CRX = CRX (Homo sapiens, UniProt O43186 1-299); details: protein: recombinant; tags: N-terminal GST; dsDNA, one strand shown
# Method in brief: as §1
# ETV1 = ETV1 (Homo sapiens, UniProt P50549 1-477); details: protein: recombinant; tags: N-terminal GST; dsDNA, one strand shown
# Method in brief: as §1
# Sequence of ELF4 (Q99607 whole entry): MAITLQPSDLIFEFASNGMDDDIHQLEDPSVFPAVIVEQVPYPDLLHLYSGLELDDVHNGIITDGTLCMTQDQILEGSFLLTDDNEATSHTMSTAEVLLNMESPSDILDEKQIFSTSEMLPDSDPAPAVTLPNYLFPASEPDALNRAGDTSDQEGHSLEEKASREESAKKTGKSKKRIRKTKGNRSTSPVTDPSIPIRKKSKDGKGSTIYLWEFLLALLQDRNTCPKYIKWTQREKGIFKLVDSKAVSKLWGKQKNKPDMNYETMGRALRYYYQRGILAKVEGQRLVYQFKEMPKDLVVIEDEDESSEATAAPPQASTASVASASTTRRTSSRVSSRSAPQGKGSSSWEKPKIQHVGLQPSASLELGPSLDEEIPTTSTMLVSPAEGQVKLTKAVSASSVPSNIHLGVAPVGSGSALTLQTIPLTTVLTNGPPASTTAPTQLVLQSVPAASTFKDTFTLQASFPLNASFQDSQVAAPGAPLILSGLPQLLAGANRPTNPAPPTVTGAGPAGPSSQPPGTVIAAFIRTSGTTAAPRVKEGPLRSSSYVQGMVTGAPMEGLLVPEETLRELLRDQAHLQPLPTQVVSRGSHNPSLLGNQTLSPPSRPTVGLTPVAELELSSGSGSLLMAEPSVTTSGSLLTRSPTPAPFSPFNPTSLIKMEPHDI
# Sequence of SPIB (Q01892 whole entry): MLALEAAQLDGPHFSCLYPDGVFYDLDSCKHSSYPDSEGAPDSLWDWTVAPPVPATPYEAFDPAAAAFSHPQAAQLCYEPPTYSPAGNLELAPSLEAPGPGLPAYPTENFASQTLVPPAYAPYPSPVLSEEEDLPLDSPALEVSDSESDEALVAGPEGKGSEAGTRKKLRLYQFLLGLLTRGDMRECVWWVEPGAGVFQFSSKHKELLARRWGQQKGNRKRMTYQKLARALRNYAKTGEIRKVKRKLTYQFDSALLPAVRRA
# Sequence of CRX (O43186 whole entry): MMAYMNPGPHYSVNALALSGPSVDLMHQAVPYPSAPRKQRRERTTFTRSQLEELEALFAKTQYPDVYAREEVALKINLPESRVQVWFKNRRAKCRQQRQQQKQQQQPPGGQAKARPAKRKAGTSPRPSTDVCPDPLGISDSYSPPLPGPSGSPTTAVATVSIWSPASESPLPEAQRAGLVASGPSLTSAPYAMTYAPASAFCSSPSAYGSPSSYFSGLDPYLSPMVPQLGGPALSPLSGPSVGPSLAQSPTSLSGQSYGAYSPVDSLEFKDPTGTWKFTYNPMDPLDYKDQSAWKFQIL
# Sequence of ETV5 (P41161 whole entry): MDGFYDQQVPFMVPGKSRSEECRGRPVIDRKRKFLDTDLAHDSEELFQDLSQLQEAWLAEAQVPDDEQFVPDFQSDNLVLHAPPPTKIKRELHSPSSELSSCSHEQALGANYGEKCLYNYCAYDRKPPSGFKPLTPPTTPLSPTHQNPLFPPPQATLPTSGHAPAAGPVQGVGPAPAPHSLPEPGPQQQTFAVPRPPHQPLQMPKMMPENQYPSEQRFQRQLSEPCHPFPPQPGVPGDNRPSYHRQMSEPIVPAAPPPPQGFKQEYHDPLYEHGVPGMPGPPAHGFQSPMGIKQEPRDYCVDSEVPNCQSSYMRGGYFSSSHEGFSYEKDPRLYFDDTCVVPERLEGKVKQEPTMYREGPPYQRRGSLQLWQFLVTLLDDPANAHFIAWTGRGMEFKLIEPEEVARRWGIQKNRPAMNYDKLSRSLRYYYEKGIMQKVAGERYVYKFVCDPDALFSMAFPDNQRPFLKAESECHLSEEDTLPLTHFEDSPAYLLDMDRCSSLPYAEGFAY
# Sequence of HSF1 (Q00613 whole entry): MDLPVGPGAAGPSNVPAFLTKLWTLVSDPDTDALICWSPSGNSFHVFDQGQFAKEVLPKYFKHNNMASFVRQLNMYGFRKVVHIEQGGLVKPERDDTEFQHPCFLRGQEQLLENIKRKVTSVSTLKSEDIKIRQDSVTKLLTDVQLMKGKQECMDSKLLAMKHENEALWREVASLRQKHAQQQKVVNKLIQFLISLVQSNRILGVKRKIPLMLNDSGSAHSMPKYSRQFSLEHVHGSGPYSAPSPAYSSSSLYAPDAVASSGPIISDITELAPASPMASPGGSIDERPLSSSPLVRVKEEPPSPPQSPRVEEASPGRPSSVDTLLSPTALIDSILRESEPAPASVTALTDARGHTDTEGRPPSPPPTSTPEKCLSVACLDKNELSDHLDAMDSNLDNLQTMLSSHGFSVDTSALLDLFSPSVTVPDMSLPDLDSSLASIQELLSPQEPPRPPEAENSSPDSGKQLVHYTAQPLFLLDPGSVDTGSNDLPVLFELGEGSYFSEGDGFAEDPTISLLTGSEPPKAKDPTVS
# Sequence of ELF1 (P32519 whole entry): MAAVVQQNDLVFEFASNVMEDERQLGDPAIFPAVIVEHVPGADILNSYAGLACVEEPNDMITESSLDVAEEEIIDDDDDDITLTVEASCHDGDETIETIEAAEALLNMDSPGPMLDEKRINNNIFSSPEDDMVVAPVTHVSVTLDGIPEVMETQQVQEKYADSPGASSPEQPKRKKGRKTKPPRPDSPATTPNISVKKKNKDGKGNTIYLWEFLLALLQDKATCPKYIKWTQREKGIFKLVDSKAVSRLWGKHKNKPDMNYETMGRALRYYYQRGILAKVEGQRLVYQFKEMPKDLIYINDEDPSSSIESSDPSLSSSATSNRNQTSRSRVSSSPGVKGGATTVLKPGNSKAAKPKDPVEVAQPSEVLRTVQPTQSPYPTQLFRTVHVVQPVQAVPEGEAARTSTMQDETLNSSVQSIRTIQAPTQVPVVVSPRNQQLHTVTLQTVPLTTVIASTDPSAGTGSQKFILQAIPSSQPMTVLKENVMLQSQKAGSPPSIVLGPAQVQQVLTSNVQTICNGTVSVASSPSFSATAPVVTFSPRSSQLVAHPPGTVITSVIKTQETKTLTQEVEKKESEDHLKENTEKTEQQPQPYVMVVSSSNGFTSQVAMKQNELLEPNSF
# Sequence of ETV1 (P50549 whole entry): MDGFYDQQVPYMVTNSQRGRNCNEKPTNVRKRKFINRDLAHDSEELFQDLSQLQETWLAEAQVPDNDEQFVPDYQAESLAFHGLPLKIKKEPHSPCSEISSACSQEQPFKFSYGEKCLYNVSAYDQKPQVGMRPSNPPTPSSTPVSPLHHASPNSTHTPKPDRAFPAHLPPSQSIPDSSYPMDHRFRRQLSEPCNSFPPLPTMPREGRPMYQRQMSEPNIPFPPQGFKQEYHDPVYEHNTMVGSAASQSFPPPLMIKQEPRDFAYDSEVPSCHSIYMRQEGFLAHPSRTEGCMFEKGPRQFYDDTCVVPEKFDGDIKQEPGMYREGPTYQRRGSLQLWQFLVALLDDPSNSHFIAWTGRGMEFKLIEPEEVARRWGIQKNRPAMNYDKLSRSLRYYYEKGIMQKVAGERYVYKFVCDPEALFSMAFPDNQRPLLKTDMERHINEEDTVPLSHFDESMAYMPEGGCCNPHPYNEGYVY
sequence,measurement,setting,value
CCTGCT,binding signal,FLI1,"1.46 fold enrichment (6-mer frequency, TF over GST control)"
same,binding signal,ELK1,"1.72 fold enrichment (6-mer frequency, TF over GST control)"
same,binding signal,GABPA,"1.46 fold enrichment (6-mer frequency, TF over GST control)"
same,binding signal,ERG,"1.65 fold enrichment (6-mer frequency, TF over GST control)"
same,binding signal,ELF1,"1.61 fold enrichment (6-mer frequency, TF over GST control)"
same,binding signal,EHF,"1.61 fold enrichment (6-mer frequency, TF over GST control)"
same,binding signal,SPI1,"1.78 fold enrichment (6-mer frequency, TF over GST control)"
same,binding signal,SPIB,"1.59 fold enrichment (6-mer frequency, TF over GST control)"
same,binding signal,ELK3,"1.61 fold enrichment (6-mer frequency, TF over GST control)"
same,binding signal,FEV,"1.67 fold enrichment (6-mer frequency, TF over GST control)"
same,binding signal,ETV5,"1.64 fold enrichment (6-mer frequency, TF over GST control)"
same,binding signal,HSF1,"1.34 fold enrichment (6-mer frequency, TF over GST control)"
same,binding signal,SPIC,"1.71 fold enrichment (6-mer frequency, TF over GST control)"
same,binding signal,ELF4,"1.69 fold enrichment (6-mer frequency, TF over GST control)"
same,binding signal,ELK4,"1.73 fold enrichment (6-mer frequency, TF over GST control)"
same,binding signal,ETV2,"1.59 fold enrichment (6-mer frequency, TF over GST control)"
same,binding signal,ELF3,"1.47 fold enrichment (6-mer frequency, TF over GST control)"
same,binding signal,CRX,"1.38 fold enrichment (6-mer frequency, TF over GST control)"
same,binding signal,ETV1,"1.68 fold enrichment (6-mer frequency, TF over GST control)"

# From paper PMC7862700, “An all-to-all approach to the identification of sequence-specific readers for epigenetic DNA modifications on cytosine”
